The record followed here is PubChem BioAssay (NCI).

Among the test systems are T-47D breast; BT-549 breast; MDA-MB-435 melanoma; SW-620 colon; MCF7 breast; HCT-116 colon; HCC-2998 colon; KM12 colon; MDA-MB-468 breast.
Holding throughout (assay): NCI-60 one-dose screen, 48 h (100 = growth as untreated, 0 = no growth, -100 = all killed)
Holding throughout (conditions): 10 µM

Compounds without any hit were thinned out: in the full panel of roughly 83,000, 20% have a hit.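 The test compound was applied at a single concentration to cells in 96-well plates for 48 hours, and percent growth was recorded.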 A number with no mark means an inactive call. Calls of active or inactive are those of the source. The calls were made as follows: active = growth percent below 10; inactive = the rest.

With `COc1cc(/C=C/C(=O)c2ccc(NC(=O)CN3C(=O)NC(C)(c4ccccc4)C3=O)cc2)cc(OC)c1OC` (stereo unspecified), the growth in the test with T-47D breast was 33.9%; in the test with BT-549 breast, 10.9%; in the test on MDA-MB-435 melanoma, 7.31% (active); in the test with SW-620 colon, 8.07% (active); with MCF7 breast, 2.86% (active); in the test with HCT-116 colon, -69.7% (active). Further, the growth was 10% with HCC-2998 colon, -6.47% (active) with KM12 colon and -23.1% (active) with MDA-MB-468 breast.

Turning to `O=C(CNc1nc(-c2ccccc2)cs1)Nc1ccc([N+](=O)[O-])cc1`, the growth was 2.53% (active) in the test on T-47D breast; 12.3% in the test on BT-549 breast; 40.6% in the test with MDA-MB-435 melanoma; 7.63% (active) with SW-620 colon; 1.69% (active) in the test with MCF7 breast; 11.7% with HCT-116 colon. In addition, the growth in the test with HCC-2998 colon is -97.8% (active); in the test with KM12 colon it was 36.7%; in the test on MDA-MB-468 breast, -88.2% (active).

In the case of `CN(C(=O)c1ccc(C(F)(F)F)cc1C(F)(F)F)c1sc2c(c1C#N)CCC(=O)C2`, the growth with T-47D breast is 1.04% (active); in the test with BT-549 breast, 20.8%; in the test on MDA-MB-435 melanoma, 101%; in the test with SW-620 colon it was 18.9%; with MCF7 breast, 85.8%; in the test on HCT-116 colon, 25.2%. For the same molecule, the growth in the test on HCC-2998 colon is 94.4%; in the test on KM12 colon, 74.3%; with MDA-MB-468 breast, 51.9%.

Turning to `CC1(c2ccccc2)NC(=O)N(CC(=O)Nc2ccc(C(=O)/C=C/C=C/c3ccccc3)cc2)C1=O` (stereo unspecified), the growth with T-47D breast was 17%; in the test on BT-549 breast, 38.9%; with MDA-MB-435 melanoma it was 37.1%; with SW-620 colon, 48.3%; in the test on MCF7 breast, 3.54% (active); with HCT-116 colon it was 27.1%. In addition, the growth with HCC-2998 colon was 87.2%; in the test with KM12 colon, 21%; in the test with MDA-MB-468 breast, 3.2% (active).

As for `COc1cc(NC(=O)c2cc(-c3ccc(F)cc3F)ccc2O)cc(OC)c1OC`, the growth in the test with T-47D breast was -10.1% (active); with BT-549 breast it was 4.31% (active); in the test on MDA-MB-435 melanoma, 36.2%; in the test on SW-620 colon, 55.3%; in the test on MCF7 breast, 38.9%; with HCT-116 colon it was 42.5%. Further, the results for the growth in the test on HCC-2998 colon, with KM12 colon and in the test with MDA-MB-468 breast were 63.9%, 29.8% and 15%, respectively.

Take `COc1ccc(N2N=C(c3ccc4c(c3)OCCO4)CC2c2cccc(NC(=O)CCCNS(=O)(=O)c3ccc(F)cc3)c2)cc1` (stereo unspecified): the growth with T-47D breast was 63.3%; in the test with BT-549 breast, 78.3%; in the test with MDA-MB-435 melanoma, 69.7%; in the test with SW-620 colon, 95.2%; in the test on MCF7 breast, 60.7%; with HCT-116 colon it was 73.3%. The growth in the test on HCC-2998 colon is 77.1%; in the test with KM12 colon, -92.8% (active); in the test with MDA-MB-468 breast it was 60.8%.

For the molecule `Cc1cc(=O)oc2cc(OCCCCOc3ccc(/C=C/C(=O)Nc4ccc(F)c(Cl)c4)cc3)ccc12`, the growth in the test on T-47D breast was 67.1%; in the test with BT-549 breast, 93.2%; with MDA-MB-435 melanoma it was 92.7%; in the test with SW-620 colon, 96.9%; in the test on MCF7 breast, 77.8%; with HCT-116 colon it was 87.6%. The growth in the test with HCC-2998 colon was 123%; in the test on KM12 colon, 91.3%; with MDA-MB-468 breast it was 120%.

Take `O=C(CSc1nnc(-c2c[nH]c3ccccc23)n1-c1ccccc1)Nc1ccc(C(=O)/C=C/c2ccccc2Cl)cc1`: the growth in the test on T-47D breast is 43.1%; in the test with BT-549 breast, 84.4%; with MDA-MB-435 melanoma, 65.8%; in the test with SW-620 colon, 87.6%; in the test with MCF7 breast, 40.4%; with HCT-116 colon, 22.1%. In addition, the growth was 94.6% with HCC-2998 colon, 74.7% in the test on KM12 colon and 72.1% in the test on MDA-MB-468 breast.

As for `C/C(=N\N=C\c1ccc(Cl)c([N+](=O)[O-])c1)c1ccc2c(c1)Nc1ccccc1S2`, the growth was 41.3% in the test on T-47D breast; 58.4% with BT-549 breast; 49.9% in the test on MDA-MB-435 melanoma; 6.06% (active) in the test with SW-620 colon; 6.3% (active) in the test on MCF7 breast; 19.4% in the test on HCT-116 colon. The growth in the test with HCC-2998 colon is 8.71% (active); with KM12 colon, 29.4%; in the test on MDA-MB-468 breast it was -29.3% (active).

Take `CO[C@@H]1CSS[C@H]1Cn1nc(-c2ccc(Oc3ccccc3)cc2)c2c(N)ncnc21`: the growth in the test with T-47D breast was 17.8%; with BT-549 breast, 63.8%; in the test on MDA-MB-435 melanoma it was 17.3%; in the test on SW-620 colon it was 96.7%; in the test with MCF7 breast, 30.7%; in the test with HCT-116 colon it was 31.7%. Besides, the growth is 91.6% with HCC-2998 colon, 60% with KM12 colon and 11.6% with MDA-MB-468 breast.

With `Clc1ccc2c(N/N=C/c3c[nH]c4ccc(Br)cc34)ccnc2c1`, the growth is -54.6% (active) in the test with T-47D breast; -79.5% (active) in the test on BT-549 breast; -77.3% (active) in the test on MDA-MB-435 melanoma; 2.03% (active) in the test on SW-620 colon; -56.8% (active) in the test on MCF7 breast; -10.3% (active) with HCT-116 colon. Further, the growth is -92.5% (active) with HCC-2998 colon, -81.7% (active) with KM12 colon and -94.2% (active) in the test on MDA-MB-468 breast.

`Cc1cc(C)nc(NS(=O)(=O)c2ccc(N/C(N)=N/c3nccc(-c4cccs4)n3)cc2)n1`: the growth in the test on T-47D breast is 78.8%; in the test on BT-549 breast it was 111%; in the test with MDA-MB-435 melanoma, 106%; in the test with SW-620 colon, 102%; in the test on MCF7 breast it was 67.6%; in the test with HCT-116 colon, 96.4%. For the same molecule, the growth was 127% in the test with HCC-2998 colon, 96.9% in the test on KM12 colon and 106% in the test on MDA-MB-468 breast.

Take `Cn1cc(/C=N/Nc2cccc(Cl)n2)c2ccccc21`: the growth in the test on T-47D breast is 47.2%; in the test on BT-549 breast, 43.4%; in the test on MDA-MB-435 melanoma, 10.7%; with SW-620 colon, 65.9%; in the test with MCF7 breast, 35.9%; with HCT-116 colon, 33.3%. Moreover, the growth in the test with HCC-2998 colon was 48.5%; with KM12 colon, 33.1%; with MDA-MB-468 breast, -1.15% (active).

Regarding `COc1ccc2[nH]c(=O)c(CSc3ccc(Nc4nccc(-c5ccc(Cl)cc5)n4)cc3)cc2c1`, the growth in the test with T-47D breast was 78.6%; in the test on BT-549 breast, 104%; in the test with MDA-MB-435 melanoma it was 111%; in the test on SW-620 colon, 105%; in the test on MCF7 breast it was 84.5%; in the test with HCT-116 colon, 78.9%. Also, the growth in the test with HCC-2998 colon was 115%; with KM12 colon, 102%; in the test with MDA-MB-468 breast, 97.9%.
